# Measurements: PubChem BioAssay (NCATS)
# Records with an inconclusive call do not appear. A call without a number means that no potency is given here. Calls of active or inactive are those of the source. Unless noted, calls follow the shape of the dose curve; as a rule, active = well fitted curve in the direction sought with a large enough effect; inconclusive = small, poorly fitted or top-dose-only effect, or another doubt; inactive = no such curve, though single readings can be large; an effect the other way counts as inactive or inconclusive.
# What was measured:
# [1] = qHTS Assay for Identification of Small Molecule Inducers of Hypoxia Response (AID 2120; active = well fitted curve in the direction sought with a large enough effect in the signal ratio, with a control signal flat, not every such curve was filed as active; the % refers to the signal ratio)
# Method in brief: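 HRE-bla ME-180 cells in Opti-MEM with 0.5% dialyzed FBS, pre-plated 4-5 h, then compound titration for 17 h at 37 degrees Celsius. CCF4 loaded 2.5 h at room temperature; 460/530 nm ratio gave %Activity and AC50 for induction.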
# [2] = target: Ferritin light chain (Equus caballus) (UniProt P02791); assay: qHTS Validation Assay for Identification of Novel General Anesthetics (AID 2323); also: series mostly up to about 77 µM
# Ferritin light chain (Equus caballus), sequence (P02791 2-175 limits assumed): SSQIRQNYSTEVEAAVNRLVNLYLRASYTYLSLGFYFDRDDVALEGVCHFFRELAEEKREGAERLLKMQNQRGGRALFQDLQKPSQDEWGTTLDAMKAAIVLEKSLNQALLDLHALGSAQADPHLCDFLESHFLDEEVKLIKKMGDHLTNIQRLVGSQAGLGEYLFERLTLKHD
# Method in brief: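 10 uM horse-spleen apoferritin + 1-AMA (50% saturated, PBS); cpd pin-transferred, 10 min RT. Ex 380/Em 535 nm endpoint. Activity normalized between free 1-AMA and 1-AMA/apoferritin; 4-parameter Hill fit of concentration-response.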
# [3] = target: ATP-dependent DNA helicase Q1 (Homo sapiens) (UniProt P46063); assay: qHTS Validation Assay for Inhibitors of RecQ-Like Dna Helicase 1 (RECQ1) (AID 2353)
# ATP-dependent DNA helicase Q1 (Homo sapiens), sequence (P46063 whole entry, looked up): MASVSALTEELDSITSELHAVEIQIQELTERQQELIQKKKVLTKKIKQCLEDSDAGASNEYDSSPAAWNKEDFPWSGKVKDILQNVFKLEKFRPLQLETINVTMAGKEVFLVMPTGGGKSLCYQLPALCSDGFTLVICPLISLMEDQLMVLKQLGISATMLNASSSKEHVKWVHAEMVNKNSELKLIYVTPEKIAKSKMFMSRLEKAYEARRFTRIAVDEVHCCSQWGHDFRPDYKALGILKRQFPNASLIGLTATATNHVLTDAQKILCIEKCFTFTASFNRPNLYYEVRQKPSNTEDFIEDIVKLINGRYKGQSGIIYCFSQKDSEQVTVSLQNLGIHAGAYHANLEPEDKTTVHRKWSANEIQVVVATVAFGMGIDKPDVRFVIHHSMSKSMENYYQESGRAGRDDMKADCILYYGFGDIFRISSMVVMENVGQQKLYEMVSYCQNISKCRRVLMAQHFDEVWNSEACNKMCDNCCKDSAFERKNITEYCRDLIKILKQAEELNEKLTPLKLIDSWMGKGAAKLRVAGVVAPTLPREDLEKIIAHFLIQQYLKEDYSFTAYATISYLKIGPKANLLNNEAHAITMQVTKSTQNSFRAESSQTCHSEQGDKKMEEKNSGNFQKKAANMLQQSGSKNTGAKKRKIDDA
# Method in brief: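 50 nM RECQ1T1 preincubated 15 min with compound in Tris pH 8.0 buffer with MgCl2, DTT, Tween-20 and 2.5 ug/ml poly(dI-dC); started with 200 nM TAMRA/BHQ-2 forked duplex and 2 mM ATP. Unwinding read as fluorescence (525/598 nm), two reads 2 h apart.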
# [4] = target: RecQ-like DNA helicase BLM (Homo sapiens) (UniProt P54132); assay: qHTS Validation Assay for Inhibitors of Bloom's syndrome helicase (BLM) (AID 2364); also: potency is read from the fitted curve at half-maximal effect
# RecQ-like DNA helicase BLM (Homo sapiens), sequence (P54132 whole entry, looked up): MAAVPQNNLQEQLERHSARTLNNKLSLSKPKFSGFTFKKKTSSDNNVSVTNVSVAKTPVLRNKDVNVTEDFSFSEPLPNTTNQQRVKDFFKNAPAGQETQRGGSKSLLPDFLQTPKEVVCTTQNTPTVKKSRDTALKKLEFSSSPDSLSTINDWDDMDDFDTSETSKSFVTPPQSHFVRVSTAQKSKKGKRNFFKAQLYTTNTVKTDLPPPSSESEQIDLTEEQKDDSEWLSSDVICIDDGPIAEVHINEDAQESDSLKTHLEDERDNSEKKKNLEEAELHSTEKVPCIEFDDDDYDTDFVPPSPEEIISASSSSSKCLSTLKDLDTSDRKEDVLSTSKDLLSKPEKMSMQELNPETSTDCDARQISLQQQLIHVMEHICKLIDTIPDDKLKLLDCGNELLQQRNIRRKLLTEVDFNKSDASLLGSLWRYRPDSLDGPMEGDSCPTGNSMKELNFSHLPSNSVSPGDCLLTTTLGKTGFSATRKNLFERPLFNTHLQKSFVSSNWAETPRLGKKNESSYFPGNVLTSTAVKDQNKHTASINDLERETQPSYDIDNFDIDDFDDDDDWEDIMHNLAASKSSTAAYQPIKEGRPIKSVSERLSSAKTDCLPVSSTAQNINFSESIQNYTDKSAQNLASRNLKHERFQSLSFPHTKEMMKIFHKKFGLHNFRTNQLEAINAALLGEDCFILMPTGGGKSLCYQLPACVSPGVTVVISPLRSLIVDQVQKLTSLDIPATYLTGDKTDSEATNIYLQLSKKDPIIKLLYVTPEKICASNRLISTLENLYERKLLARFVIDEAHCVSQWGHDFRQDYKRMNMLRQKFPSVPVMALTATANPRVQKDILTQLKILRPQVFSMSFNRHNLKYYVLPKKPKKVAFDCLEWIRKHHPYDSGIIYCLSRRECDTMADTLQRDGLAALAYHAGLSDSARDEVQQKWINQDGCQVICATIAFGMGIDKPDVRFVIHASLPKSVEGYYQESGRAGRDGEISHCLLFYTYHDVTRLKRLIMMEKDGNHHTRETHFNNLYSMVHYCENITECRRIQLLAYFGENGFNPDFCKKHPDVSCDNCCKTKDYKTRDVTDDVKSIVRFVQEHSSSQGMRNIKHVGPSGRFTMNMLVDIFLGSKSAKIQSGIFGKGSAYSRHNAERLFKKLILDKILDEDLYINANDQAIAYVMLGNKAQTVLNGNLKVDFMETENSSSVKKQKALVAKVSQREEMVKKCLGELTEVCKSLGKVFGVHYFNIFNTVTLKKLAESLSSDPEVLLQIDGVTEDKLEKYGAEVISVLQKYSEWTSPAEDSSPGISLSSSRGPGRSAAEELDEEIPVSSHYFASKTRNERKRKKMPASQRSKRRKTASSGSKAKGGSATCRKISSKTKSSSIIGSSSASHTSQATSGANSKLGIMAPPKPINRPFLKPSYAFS
# Method in brief: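 BLM 50 nM in 25 mM Tris-HCl pH 8.0, 5 mM NaCl, 2 mM MgCl2, 1 mM DTT, 0.01% Tween-20, 2.5 ug/ml poly(dI-dC); 15 min cpd preinc, RT. Start: 200 nM forked DNA + 2 mM ATP (final). TAMRA read, 2 reads 2 h apart.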
# [5] = Cytometric Cell-Based qHTS for Inhibitors of the mTORC1 Signaling Pathway in MEF (Tsc2-/-, p53-/-) Cells (AID 2660);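 also: percent of cells above a phospho-rpS6 to PI ratio cutoff in each well; series mostly up to about 38 µM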
# Method in brief: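 Readout: Alexa-488 phospho-rpS6 (Ser235/236) intensity divided by PI intensity, thresholded against 7.5 nM rapamycin wells and reported as % positive cells. PI cell count served as the viability measure. Compound exposure was 24 hrs at 37 degree Celsius.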
# [6] = High Content Imaging Cell-Based qHTS for Inhibitors of the mTORC1 Signaling Pathway in MEF (Tsc2-/-, p53-/-) Cells (AID 2666);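 also: percent of cells scored positive for phospho-rpS6 Ser235/236 immunostaining by imaging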; also: potency is read from the fitted curve at half-maximal effect
# Method in brief: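 Read-out: % positive cells per well, with thresholds from highest- and lowest-signal wells, based on phospho-rpS6 (Ser235/236) intensity normalized to Hoechst nuclear stain. Cells: Tsc2-/-, p53-/- MEFs carrying empty vector; compound 24 hrs, 37 degree Celsius.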
# [7] = Cytometry Cell-Based qHTS for Inhibitors of the mTORC1 Signaling Pathway in MEF cells (AID 2668); also: potency is read from the fitted curve at half-maximal effect
# Method in brief: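 Read-out: phospho-rpS6 Ser235/236 immunofluorescence normalized to propidium iodide intensity, scored as % active cells against a rapamycin (7.5 nM) threshold. Cells: Tsc2-/-, p53-/- MEFs stably expressing WT Tsc2, compound-treated 24 hrs at 37 degree Celsius.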
# [8] = Validation screen for inhibitors of Lassa infection (AID 463096; calls by dose curve; also: potency is read from the fitted curve at half-maximal effect)
# [9] = target: Ubiquitin carboxyl-terminal hydrolase 2 (Homo sapiens) (UniProt O75604); assay: qHTS Validation Assay for Inhibitors of Ubiquitin-specific Protease USP2a Using CHOP2 as the Reporter (AID 463106); also: potency is read from the fitted curve at half-maximal effect
# Ubiquitin carboxyl-terminal hydrolase 2 (Homo sapiens), sequence (O75604 whole entry, looked up): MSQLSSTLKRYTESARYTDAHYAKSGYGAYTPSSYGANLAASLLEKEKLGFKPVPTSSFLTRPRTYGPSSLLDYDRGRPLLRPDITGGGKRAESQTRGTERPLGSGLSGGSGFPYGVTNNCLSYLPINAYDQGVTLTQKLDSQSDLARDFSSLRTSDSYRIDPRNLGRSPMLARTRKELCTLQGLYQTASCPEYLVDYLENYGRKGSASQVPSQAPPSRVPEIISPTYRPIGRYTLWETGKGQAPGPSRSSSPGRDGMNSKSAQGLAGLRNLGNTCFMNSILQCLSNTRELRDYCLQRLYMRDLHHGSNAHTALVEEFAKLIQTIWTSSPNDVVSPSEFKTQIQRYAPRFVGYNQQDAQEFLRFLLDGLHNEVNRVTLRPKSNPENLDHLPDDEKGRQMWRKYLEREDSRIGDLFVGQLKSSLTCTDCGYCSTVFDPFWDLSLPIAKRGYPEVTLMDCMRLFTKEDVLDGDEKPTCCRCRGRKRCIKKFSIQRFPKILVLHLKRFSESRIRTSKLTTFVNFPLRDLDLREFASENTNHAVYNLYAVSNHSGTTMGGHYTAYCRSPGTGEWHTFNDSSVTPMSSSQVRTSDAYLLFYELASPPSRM
# Method in brief: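 USP2 core (10nM final) was preincubated with compound for 30min at RT in 20mM Tris-HCl pH 8.0, 2mM CaCl2, 2mM beta-mercaptoethanol, 0.05% CHAPS. Ub-CHOP2 and reporter substrate (25nM each) were added, and fluorescence (Ex 485/Em 531nm) was read after 60min.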
# [10] = qHTS Assay for Modulators of Human Peripheral Myelin Protein 22 (PMP22) Expression/Activity (AID 1967; active = well fitted curve in the direction sought with a large enough effect in the signal ratio; the % refers to the signal ratio)
# From the text: Charcot-Marie-Tooth-Association [CMTA]
# NIH Chemical Genomics Center [NCGC]
# Charcot-Marie-Tooth (CMT) disease was first characterized by Jean-Martin Charcot and Pierre Marie in France and, independently, by Howard Henry Tooth in England in 1886. CMT is one of the most common inherited neurological diseases, affecting about 125,000 Americans. […] The most common cause of CMT is known as CMT1A, and is caused by a duplication of the PMP22 gene, leading to over-expression of this protein. PMP22 is a glycosylated intrinsic membrane protein accounting for 2-5% of the myelin protein content and over-expression leads to demyelination and subsequently axonal loss.
# A cell-based assay for PMP22 expression modulation was developed by Drs. Ned Mantei and Ueli Suter on behalf of the CMTA. This assay employs a mouse Schwann cell line, MSC80 (Boutry et al., 1992), that was engineered to have the mouse Pmp22 promoter driving expression of a green light-emitting click beetle luciferase (CBG68; Chroma-Gl developed by Promega Corp). A red light-emitting click beetle luciferase (CBR; developed by Promega Corp: CBG68 and CBR differ by only a few amino acids within the D-luciferin binding pocket) under control of the EF-alpha promoter is also stably expressed in the same cells for use as an internal control for nonspecific promoter- or reporter-based effects.
# NCGC Assay Protocol Summary:
# Cells were seeded in white solid 1536-well plates at between 500-750 cells/4uL in DMEM medium containing 10% FBS, w/o phenol red. After overnight incubation at 37 degree Celsius/5% C02, 23 nL of compounds or DMSO were delivered to each well using a pin tool, followed by 24h-incubation at 37 degree Celsius/5% C02. Then 4 uL Chroma-Glo luminescent substrate mix (Promega) was added to each well. Luminescence was measured on a ViewLux plate reader (Perkin Elmer) using a 540/25 nm filter for green luminescence and a 618/8 nm filter for red luminescence. The green and red luminescent signals were corrected for red and green luminescence filter overlap using filter calibration constants (determined using control cell lines expressing either the green or red CBLuc reporters using the procedures given in Davis et al., 2007). The %Activity was determined from the ratio of corrected green/red luminescent values. Green luminescent and ratio %Activity was determined by normalizing to the signal between of untreated cells (0% Activity)
# Keywords: luminescence, PMP22, CMT1A, NCGC, CMTA, qHTS
# Concentration-response curves were fitted to the signals arising from the green luminescence (PMP22 promoter driven expression) and the red luminescence (control promoter) as well as the calculated ratio. The concentration-effect curves were then classified based on curve quality (r2), response magnitude and degree of measured activity.
smiles,measurement,setting,value
c1ccc2c(c1)Nc1ccccc1S2,outcome,[1],inactive
Oc1ccccc1-c1ccccc1,outcome,[1],inactive
NCC(O)c1ccc(O)cc1 (stereo unspecified),outcome,[1],inactive
same,outcome,[2],inactive
same,outcome,[3],inactive
same,Potency,[4],inactive
same,outcome,[5],inactive
same,Potency,[6],inactive
same,Potency,[7],inactive
same,Potency,[8],inactive
same,Potency,[9],inactive
CCOP(=S)(OCC)Oc1cc(C)nc(C(C)C)n1,outcome,[1],inactive
O=C1NCN(c2ccccc2)C12CCN(CC1COc3ccccc3O1)CC2 (stereo unspecified),outcome,[10],inactive
same,outcome,[2],inactive
same,outcome,[3],inactive
same,outcome,[5],inactive
same,Potency,[6],inactive
same,Potency,[7],inactive
same,Potency,[8],inactive
same,Potency,[9],inactive
Clc1cccc(N2CCNCC2)c1,outcome,[2],inactive
same,outcome,[3],inactive
same,Potency,[8],inactive
NCC(CC(=O)O)c1ccc(Cl)cc1 (stereo unspecified),outcome,[2],inactive
same,outcome,[3],inactive
same,outcome,[5],inactive
same,Potency,[6],inactive
same,Potency,[7],inactive
same,Potency,[8],inactive
same,Potency,[9],inactive
c1ccc(C2CC2)c(OCC2=NCCN2)c1,outcome,[2],inactive
same,outcome,[3],inactive
same,Potency,[4],inactive
same,outcome,[5],inactive
same,Potency,[6],inactive
same,Potency,[7],inactive
same,Potency,[8],inactive
same,Potency,[9],inactive
N#CC(C#N)=Cc1ccc(O)c(O)c1,outcome,[2],inactive
same,outcome,[3],inactive
same,outcome,[5],inactive
same,Potency,[6],inactive
same,Potency,[7],inactive
same,Potency,[8],inactive
same,Potency,[9],inactive
CCCC(C)(COC(N)=O)COC(=O)NC(C)C (stereo unspecified),outcome,[1],inactive
same,outcome,[2],inactive
same,outcome,[3],inactive
same,Potency,[4],inactive
same,outcome,[5],inactive
same,Potency,[6],inactive
same,Potency,[7],inactive
same,Potency,[8],inactive
same,Potency,[9],inactive
CC(C)C(=O)Nc1ccc([N+](=O)[O-])c(C(F)(F)F)c1,Potency,[8],inactive
CN/C(=C\[N+](=O)[O-])NCCSCc1ccc(CN(C)C)o1,Potency,[8],inactive
CN(C)C(=O)C(CCN1CCC(O)(c2ccc(Cl)cc2)CC1)(c1ccccc1)c1ccccc1,Potency,[7],13.1 µM (active)
same,Potency,[8],12.6 µM (active)
O=c1[nH]c2ccccc2n1C1CCN(CCCC(c2ccc(F)cc2)c2ccc(F)cc2)CC1,outcome,[3],inactive
same,Potency,[9],inactive
O=c1c(O)c(-c2ccc(O)c(O)c2)oc2cc(O)cc(O)c12,Potency,[4],28.2 µM (active)
same,Potency,[8],inactive
O=C1N=C(O)CN1/N=C/c1ccc(-c2ccc([N+](=O)[O-])cc2)o1,Potency,[8],inactive
C[C@](N)(Cc1ccc(O)c(O)c1)C(=O)O,Potency,[8],inactive
Cc1cn[nH]c1,Potency,[8],inactive
O=C(C1CCCCC1)N1CC(=O)N2CCc3ccccc3C2C1 (stereo unspecified),Potency,[8],inactive
C=C(C)[C@H]1Cc2c(ccc3c2O[C@@H]2COc4cc(OC)c(OC)cc4[C@@H]2C3=O)O1,outcome,[3],inactive
same,outcome,[5],inactive
same,Potency,[6],inactive
same,Potency,[7],0.0585 µM (active)
same,Potency,[8],5.62 µM (active)
same,Potency,[9],inactive
C[C@@H]1O[C@@H](O[C@H]2C[C@@H](O)[C@]3(CO)[C@H]4[C@H](O)C[C@]5(C)[C@@H](C6=CC(=O)OC6)CC[C@]5(O)[C@@H]4CC[C@]3(O)C2)[C@H](O)[C@H](O)[C@H]1O,outcome,[5],inactive
same,Potency,[6],inactive
same,Potency,[7],inactive
same,Potency,[9],inactive
CCCNC(=O)NS(=O)(=O)c1ccc(Cl)cc1,Potency,[8],inactive
CCCC(CCC)C(=O)O,Potency,[8],inactive
CC(=O)[C@H]1CC[C@H]2[C@@H]3CC[C@H]4C[C@](C)(O)CC[C@]4(C)[C@H]3CC[C@]12C,outcome,[5],inactive
same,Potency,[6],inactive
same,Potency,[7],inactive
same,Potency,[9],inactive
CC(C)NCC(O)COc1cccc2[nH]ccc12 (stereo unspecified),Potency,[4],inactive
same,Potency,[8],inactive
Cc1cc2c(C(C)C)c(O)c(O)c(C=O)c2c(O)c1-c1c(C)cc2c(C(C)C)c(O)c(O)c(C=O)c2c1O,Potency,[6],2.61 µM (active)
same,Potency,[9],5.21 µM (active)
CCCN1CCC[C@@H]2Cc3[nH]ncc3C[C@H]21,outcome,[5],inactive
same,Potency,[6],inactive
same,Potency,[7],inactive
same,Potency,[9],inactive
CC12CC3CC(C)(C1)CC(N)(C3)C2,Potency,[4],inactive
same,Potency,[8],inactive
CC(O)(CS(=O)(=O)c1ccc(F)cc1)C(=O)Nc1ccc(C#N)c(C(F)(F)F)c1 (stereo unspecified),outcome,[5],inactive
same,Potency,[6],inactive
same,Potency,[7],inactive
same,Potency,[9],inactive
CC(C)(C)NC(=O)[C@H]1CC[C@H]2[C@@H]3CC[C@H]4NC(=O)C=C[C@]4(C)[C@H]3CC[C@]12C,Potency,[8],inactive
COc1ccc(C(CN(C)C)C2(O)CCCCC2)cc1 (stereo unspecified),outcome,[5],inactive
same,Potency,[6],inactive
same,Potency,[7],inactive
same,Potency,[9],inactive
CC1(C)NC(=O)N(c2ccc([N+](=O)[O-])c(C(F)(F)F)c2)C1=O,Potency,[8],inactive
CCN(CC)CCCC(C)Nc1ccnc2cc(Cl)ccc12 (stereo unspecified),Potency,[8],inactive
Cc1ccccc1C(OCCN(C)C)c1ccccc1 (stereo unspecified),Potency,[8],inactive
CN(C)CC[C@@H](c1ccc(Br)cc1)c1ccccn1,Potency,[8],inactive
CC[C@@H](CO)NC(=O)[C@@H]1C=C2c3cccc4c3c(cn4C)C[C@H]2N(C)C1,outcome,[5],inactive
same,Potency,[6],inactive
same,Potency,[7],inactive
same,Potency,[9],inactive
Fc1ccc(C(OCCN2CCN(CCCc3ccccc3)CC2)c2ccc(F)cc2)cc1,outcome,[3],inactive
same,Potency,[7],18.5 µM (active)
same,Potency,[9],inactive
CC[C@@H](CO)NC(=O)[C@@H]1C=C2c3cccc4[nH]cc(c34)C[C@H]2N(C)C1,outcome,[5],inactive
same,Potency,[6],inactive
same,Potency,[7],inactive
COc1cc2c(c(OC)c1OC)-c1ccc(OC)c(=O)cc1[C@@H](NC(C)=O)CC2,Potency,[8],inactive
CC(C)=CCOc1c2occc2cc2ccc(=O)oc12,outcome,[5],inactive
same,Potency,[6],inactive
same,Potency,[7],inactive
same,Potency,[9],inactive
Cc1cccc(C)c1NC(=O)CN1CCCC1=O,outcome,[5],inactive
same,Potency,[6],inactive
same,Potency,[7],inactive
same,Potency,[9],inactive
CC(=O)N[C@@H](CS)C(=O)O,Potency,[8],inactive
CNCCC(Oc1ccc(C(F)(F)F)cc1)c1ccccc1 (stereo unspecified),Potency,[4],inactive
